High-throughput results deposited in PubChem BioAssay by Broad Institute.
The sample as a whole holds a higher share of hits than the screen did.
T cruzi growth-1 – inhibitors of T. cruzi proliferation | 77,000 compounds, 5.9% hits | T. cruzi beta-gal in NIH3T3, GalScreen luminescence, 90 h | inhibition, % at 8.34 µM;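 active = mean inhibition above about 93%, with at least 55% of replicates each passing it, limit read from the data, passing the limit was not always enough; inconclusive = only one of those two conditions holds; inactive = neither condition holds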
C diff growth – inhibitors of Clostridium difficile growth. Clostridium difficile clinical isolate growth, OD600, 24 h; active compounds read low. growth activity, negative = inhibition, % at 16 µg/mL (by protocol). 86,000 compounds, 0.25% hits;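 active = mean growth activity at or below -80% and every replicate also at or below -80%; inconclusive = mean at or below -80% but some replicate above -80%; inactive = mean growth activity above -80%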;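 also: 0% = DMSO wells and -100% = levofloxacin 16 µg/mL wells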
T cruzi growth-2 – blocks T. cruzi growth in NIH3T3 host cells; 5,600 compounds, 72% hits; T. cruzi beta-gal in NIH3T3, GalScreen luminescence, 90 h; shares compounds with T cruzi growth-1; AID 651739; inhibition, % at 8.35 µM;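 active = mean replicate inhibition above about 95% and at least 55% of replicates individually reaching it, limit read from the data; inconclusive = only one of the two criteria is met; inactive = neither criterion is met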
T cruzi growth-3 – Trypanosoma cruzi proliferation inhibition; shares compounds with T cruzi growth-1; T. cruzi beta-gal in NIH3T3, GalScreen luminescence, 90 h; inhibition, % at 2.09 µM; 5,600 compounds, 21% hits; AID 651740;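 active = mean inhibition above about 95%, with at least 55% of replicates also reaching it, limit read from the data; inconclusive = meets just one of the two conditions; inactive = meets neither condition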;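 also: plate controls were neutral control median for no effect and positive control median for full effect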
3T3 cytotox – NIH/3T3 (mouse) viability loss; shares compounds with T cruzi growth-1; NIH/3T3 viability, CellTiter-Glo ATP luminescence, 90 h; cytotoxicity (signal decrease), % at 8.35 µM; 5,600 compounds, 14% hits; AID 651742;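 active = mean signal decrease across replicates above about 35% based on untreated-well scatter, with enough replicates individually passing, limit read from the data; inconclusive = no rule stated though some were filed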;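 also: 0% = median of neutral control wells and 100% = median of positive control wells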
NIH3T3 tox 2 – NIH/3T3 (mouse) viability loss; shares compounds with T cruzi growth-1; NIH/3T3 viability, CellTiter-Glo ATP luminescence, 90 h; inhibition, % at 24.9 µM; 5,600 compounds, 56% hits;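 active = mean loss of cell viability signal at or above a set limit, and enough replicates individually reaching it; inconclusive = meets only the mean limit or only the replicate share; inactive = meets neither condition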;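 also: 0% = median of neutral control wells and 100% = median of positive control wells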
Active calls of the source: *.

Screening COCC(=O)NC[C@H]1N[C@H](CO)[C@@H]1c1ccc(C2=CCCCC2)cc1 returned T cruzi growth-1 98*, C diff growth -4, T cruzi growth-2 70, T cruzi growth-3 -9, 3T3 cytotox -10 and NIH3T3 tox 2 12.
Screening C[C@H](CO)N1C[C@H](C)[C@H](CN(C)Cc2ccc(C(F)(F)F)cc2)OCCCC[C@H](C)Oc2ccc(NC(=O)Nc3ccc4c(c3)OCO4)cc2C1=O returned T cruzi growth-1 79.
For O=C(C[C@H]1C=C[C@H](NC(=O)C2CCC2)[C@H](CO)O1)NCC1CC1 the results were T cruzi growth-1 -15 and C diff growth 0.
C[C@@H]1CN([C@@H](C)CO)C(=O)c2cc(NC(=O)Nc3ccc(F)cc3)ccc2O[C@@H](C)CCCCO[C@@H]1CN(C)S(=O)(=O)c1cccs1 was read as T cruzi growth-1 -51 and C diff growth -3.
Cn1cnc(CCNC(=O)C[C@H]2CC[C@H]3[C@@H](COC[C@H](O)CN3C(=O)Nc3ccccc3)O2)c1 was read as T cruzi growth-1 2 and C diff growth -2.
Screening CC=Cc1ccc2n(c1=O)C[C@H]1[C@H](CO)[C@@H](C(=O)NCc3ccccn3)[C@@H]2N1CCC (mixture of isomers) returned T cruzi growth-1 108*, C diff growth -7, T cruzi growth-2 110*, T cruzi growth-3 21, 3T3 cytotox -5 and NIH3T3 tox 2 5.
Screening COc1ccc(C#Cc2cnc3c(c2)C(=O)N([C@H](C)CO)C[C@@H](C)[C@H](CN(C)C(=O)c2ccccc2F)O3)cc1 returned T cruzi growth-1 21 and C diff growth -3.
`COCC#Cc1ccc([C@H]2[C@@H](CO)N3CCCCN(Cc4cncnc4)C[C@@H]23)cc1` gave T cruzi growth-1 108*, C diff growth -2, T cruzi growth-2 92, T cruzi growth-3 61, 3T3 cytotox 6 and NIH3T3 tox 2 13.
`C[C@@H]1CN([C@H](C)CO)C(=O)Cc2cc(NC(=O)Nc3cccc4ccccc34)ccc2O[C@@H]1CN(C)Cc1ccc(-c2ccccc2)cc1` gave T cruzi growth-1 98*, C diff growth 11, T cruzi growth-2 112*, T cruzi growth-3 62, 3T3 cytotox 19 and NIH3T3 tox 2 inconclusive.
For CCCNC(=O)C[C@H]1C[C@H]2c3cc(N(C)C)ccc3O[C@H]2[C@H](CO)O1 the results were C diff growth -1.
N#C[C@H]1[C@H](c2ccc(C#Cc3ccccc3F)cc2)[C@@H](CO)N1C(=O)C1CCOCC1 was read as T cruzi growth-1 82 and C diff growth -5.
For CN(C)C(=O)c1ccc(-c2ccc3c(c2)[C@H]2[C@H](CCN2C(=O)c2ccccc2F)[C@@H](CO)N3)cc1 the results were T cruzi growth-1 53 and C diff growth 1.
For C[C@@H]1CN([C@@H](C)CO)C(=O)c2cc(NC(=O)c3ccccc3)ccc2O[C@@H](C)CCCCO[C@H]1CN(C)C(=O)Nc1cccc2ccccc12 the results were T cruzi growth-1 79 and C diff growth 0.
Screening CC(C)NC(=O)N(C)C[C@@H]1Oc2cc(C#Cc3ccccn3)ccc2S(=O)(=O)N([C@H](C)CO)C[C@@H]1C returned T cruzi growth-1 5 and C diff growth -1.
Screening CCCNC(=O)N1[C@H](C#N)[C@@H](c2ccc(-c3cccc(OC)c3)cc2)[C@@H]1CO returned T cruzi growth-1 77 and C diff growth 3.
For O=C(C[C@H]1CC[C@@H]2[C@H](COC[C@H](O)CN2C(=O)Nc2cccc(Cl)c2)O1)N1CCCCC1 the results were T cruzi growth-1 -62 and C diff growth 31.
CCN1[C@@H]2Cn3c(ccc(/C=C/c4ccccc4)c3=O)[C@H]1[C@@H](C(=O)N1CCOCC1)[C@@H]2CO was read as T cruzi growth-1 26 and C diff growth 5.
